Bioassay records deposited in PubChem BioAssay by National Center for Advancing Translational Sciences (NCATS).
An excerpt weighted towards active compounds, which were near 8.1% of everything screened.
ClpP mod: qHTS Assay for Activators of ClpP; ATP-dependent Clp protease proteolytic subunit (Bacillus subtilis (strain 168)), P80244; purified B. subtilis ClpP, FRET peptide cleavage, 20 min; Potency, µM (highest dose often 57.5 µM), without a hit: at the top dose activity change, negative = active; 340,000 tested, 1.9% active; active = well fitted falling curve with a large enough effect; inconclusive = small, poorly fitted or top-dose-only effect; inactive = no such curve, though single readings can be large or run the other way; note: the source files actives as falling curves though it sought activators and does not explain the sign; nearly all actives have a fitted effect of over 65% in size
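ClpP 10 microg/mL final, pH 8 Tris/KCl buffer with BSA, glycerol, Tween-20; compound pinned in; FRET-FV substrate; RT 20 min; Ex320/Em430; ΔFRET vs ADEP 5.8 microM, DMSO, no enzyme.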
RORgamma inh: blocks mouse ROR gamma transcriptional activity; 310,000 tested, 5.4% active; P51450; Drosophila S2 Gal4-RORgamma UAS-luciferase reporter, 20 h; Potency, µM (doses to about 53.6 µM), for inactives: top-dose activity change, negative = inhibition, hits mostly inhibitors; note: % is set by controls: 0 for no effect and ±100 for the full control effect; nearly all actives have a fitted effect of over 60% in size
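In this cell-based reporter format, copper sulfate (700 uM final) drives Gal4–ROR gamma fusion expression from a metallothionein promoter in Drosophila Schneider cells; compounds preincubated 1 hr, reporter read after 20 hr at ambient temperature.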
PINK1 expr mod: PINK1 expression modulation; PINK1 immunofluorescence, high-content cytometry, 24 h; 410,000 tested, 0.2% active; Potency, µM (series often up to 76.6 µM), for inactives: top-dose activation (PINK1 increase), hits mostly activators; active = well fitted activation curve with a large enough effect; inconclusive = small, poorly fitted or top-dose-only effect; cell line not stated here; note: % of control where 0% means no effect; nearly all actives have a fitted effect of over 65% in size
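PINK1 protein, normally rapidly degraded, was detected by immunofluorescence after 24 hour compound treatment of a stable cell line. Titration data (5 concentrations) came from laser-scanning cytometry, with CCCP-treated wells as controls.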
Epigenetic derep: epigenetic control regulation, reporter derepression; Potency, µM (titrated, usually from 53.9 µM), for inactives: top-dose GFP activation, actives largely listed as activators; 280,000 tested, 0.2% active; murine LDR cells, GFP reporter derepression, 30 h; AID 1865; note: % of control where 0% means no effect; nearly all actives have a fitted effect of over 60% in size
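Murine LDR cells bearing a silenced CMV-driven GFP reporter were exposed to compound for 30 h at 37 C. After PBS washes, GFP-positive cells (20-120 um objects) counted by laser-scanning microplate cytometry.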
Gal4-VP16 FLuc: counter-screen for ROR gamma inhibitors: Gal4-VP16 reporter; Potency, µM (series often up to 53.6 µM), without a hit: at the top dose activity, negative = inhibition, usual class: inhibitors; 310,000 tested, 3.5% active; Drosophila S2 Gal4-VP16 UAS-luciferase, luminescence, 20 h;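 note: Gal4-VP16 expression switched on by copper sulfate through the metallothionein promoter; % is set by controls: 0 for no effect and ±100 for the full control effect; nearly all actives have a fitted effect of over 50% in size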
Sfp inh: inhibitors of Bacillus subtilis Sfp phosphopantetheinyl transferase; AID 1490; Biochemical Sfp PPTase activity, qHTS; Potency, µM, without a hit: largest response in the series, negative = inhibition, actives largely listed as inhibitors; 310,000 tested, 3.5% active;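 note: the enzyme is Sfp with the accession as filed and its product quenches rhodamine fluorescence; 0% = enzyme reaction without inhibitor and -100% = no enzyme wells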
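Sfp 15 nM + cpd, 15 min RT; start w/ rhodamine-CoA 5 uM, BHQ-2-YbbR 12.5 uM (final); 50 mM Hepes pH 7.6, 10 mM MgCl2, 0.01% NP-40, 0.01% BSA; read 525/598 nm at 0 and 30 min.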
The depositor's hits bear a star; ? = inconclusive; . = no result shown; ! = not confirmed by another sample; [ ] = remark or other dose. Unless noted, calls come from the whole dose curve; as a rule, active = well fitted curve in the direction sought with a large enough effect; inconclusive = small, poorly fitted or top-dose-only effect, or another doubt; inactive = no such curve, though single readings can be large; an effect the other way counts as inactive or inconclusive. Potency is the fitted concentration of half-maximal effect.

SMILES	ClpP mod	RORgamma inh	PINK1 expr mod	Epigenetic derep	Gal4-VP16 FLuc	Sfp inh
COC(=O)c1c(NC(NC(=O)C(C)C)C(Cl)(Cl)Cl)sc2c1CCC2 (stereo not drawn)	?	?	28.9%	-1.8%	-2.4%	50.1µM*
N#Cc1ccc(-c2ccc(OCC(=O)NCCc3ccccc3)cc2)cc1	31.6µM*	18.8%	-1.9%	1.0%	?	?
N#Cc1ccsc1NC(=O)c1ccc(Cl)c([N+](=O)[O-])c1	0.6%	-3.4%	31.6µM*	1.2%	-0.6%	-3.0%
CN(CC(=O)Nc1ccccc1Cl)S(=O)(=O)c1ccc(C(=O)N2CCOCC2)s1	1.5%	.	0.9%	9.4%	.	.
CN(C)CCNC(=O)CNC(=S)N(Cc1ccccc1)Cc1ccccc1F	.	-11.9%	-0.5%	-0.3%	2.2%	-2.6%
COc1ccc(-c2nc(CCNC(=O)c3cc(OC)c(OC)c(OC)c3)cs2)cc1	?	.	0.5%	0.0%	.	.
CCCOC(=O)C1=C(C)CS[C@@H]2[C@H](NC(=O)COc3ccccc3)C(=O)N12	-14.2%	.	.	.	.	.
CC(C)c1ccc2oc(-c3cc(N)ccc3O)nc2c1	1.9%	10µM*	14.7%	1.9%	22.4µM*	-4.5%
O=C(N/N=C\c1ccncc1)c1ccc(Br)s1	-0.2%	0.8%	-0.4%	.	-0.2%	13.9%
CC1CCN(C(=S)c2ccc(O)cc2)CC1	-0.5%	-20.7%	-1.5%	-2.3%	4.7%	56.2µM*
CCCCOc1ccc(CC(=O)NOC)cc1	2.0%	.	0.3%	.	.	.
COc1ccc(NC(=O)c2cn(-c3ccccc3)nc2-c2cc3ccccc3o2)cc1	?	31.9%	0.9%	-1.1%	-26.8%	21.6%
CCOc1ccc(NC(=S)N(CCCN2CCCC2)Cc2cccn2Cc2ccc(Cl)cc2)cc1	.	12.6µM*	2.3%	2.3%	-2.5%	-14.2%
CS(=O)(=O)N1CCC(C(=O)Nc2ccccc2Sc2ccccc2)CC1	0.5%	?	-0.6%	1.8%	5.62µM*	8.2%
COc1ccc(/C=C/C(=O)CC(=O)/C=C/c2cccc(O)c2OC)cc1O	.	6.31µM*	.	12.6µM*	4.3%	31.6µM*!
Cc1c(Cl)c(C(=O)NNC(=S)NCc2ccco2)nn1C	-7.0%	-25.9%	-1.0%	1.2%	-8.9%	17.0%
COc1ccc(CCNC(=O)Cc2ccc(OCc3ccccc3)c(OC)c2[N+](=O)[O-])cc1OCc1ccccc1	0.9%	?	-2.0%	-1.0%	3.16µM*	21.8%
CCO	.	-1.6%	.	.	1.8%	.
CC1CN(Cc2cccn2-c2ncccn2)Cc2cc(Cl)ccc2O1 (stereo not drawn)	.	.	1.0%	.	.	.
CN1CCN(c2oc(-c3ccco3)nc2S(=O)(=O)c2ccccc2)CC1	-2.7%	-8.5%[10 µM]	-1.4%	1.6%	-2.9%	-1.1%
Cc1cccc(-n2[nH]c(C)c(C=Nc3ccc4[nH]c(=O)[nH]c4c3)c2=O)c1	-0.9%	21.0%	31.6µM*	?	-15.0%	1.1%
COc1cccc(NC(=O)COC(=O)/C=C/c2ccc(Cl)cc2Cl)c1	3.1%	2.5%	-1.7%	1.0%	1.1%	12.5%
O=C(CSc1nc(-c2ccccc2)cs1)NCc1ccco1	-10.5%	?	2.2%	0.9%	8.9%	-12.3%
CNc1cc[n+](C)c2ccccc12	?	.	1.9%	.	.	.
Cc1ccc(NC(=S)NC2CCSc3ccccc32)cc1C (stereo not drawn)	-2.9%	3.55µM*	?	.	3.98µM*	8.8%
SMILES	ClpP mod	RORgamma inh	PINK1 expr mod	Epigenetic derep	Gal4-VP16 FLuc	Sfp inh
Cc1ccc(C(=S)N2CCCCCC2)cc1	-0.4%	?	3.1%	.	?	44.7µM*
Cc1ccccc1NC(=S)N(CCN(C)C)C(C)c1cccnc1 (stereo not drawn)	-6.9%	0.5%	-1.4%	0.0%	-4.0%[10 µM]	12.9%
COCCNC(=O)CCCn1c(SCc2ccccc2Cl)nc2c(sc3ccccc32)c1=O	-2.7%	.	5.2%	0.3%	.	.
CCC(C(=O)Nc1nc(C)cs1)c1ccccc1 (stereo not drawn)	-0.9%	-15.5%	-0.6%	-1.1%	10.5%	17.4%
CCC(C)C(N)C(=O)NC(CC(N)=O)C(=O)NC(CC(C)C)C(=O)NC(CCCCN)C(=O)NC(C)C(=O)NC(CC(C)C)C(=O)NC(C)C(=O)NC(C)C(=O)NC(CC(C)C)C(=O)NC(C)C(=O)NC(CCCCN)C(=O)NC(CCCCN)C(=O)NC(C(=O)NC(CC(C)C)C(N)=O)C(C)CC (stereo not drawn)	.	?	.	.	17.8µM*	?
COC(=O)c1c(NC(NC(=O)C(C)(C)C)C(Cl)(Cl)Cl)sc2c1CCC2 (stereo not drawn)	0.6%	?	5.8%	-2.9%	-20.4%	?
CCCC(c1nnnn1C(C)(C)C)N1CCN(Cc2ccccc2OC)CC1 (stereo not drawn)	.	-6.0%	1.5%	-1.4%	?	56.2µM*
Cc1cc(NC(=O)c2cc(-c3ccc(Cl)c(Cl)c3)on2)n(-c2ccccc2)n1	0.0%	.	2.3%	-0.9%	.	.
CC(=O)c1ccc(NC(=S)N2CCN(CCO)CC2)cc1	7.5%	23.9%	-0.5%	.	-3.4%	25.6%
NC(=O)C1CCN(C(=O)c2cc(-c3ccc(Cl)s3)nc3ccccc23)CC1	4.1%	.	1.2%	.	.	.
Cc1cc(OCc2cn3cccnc3n2)ccc1Cl	15.8µM*	32.7%	2.2%	-3.0%	20.9%	-4.3%
CCOc1ccccc1N=NC1C(=O)N(C(N)=S)N=C1C (stereo not drawn)	0.3%	0.708µM*	1.9%	.	1µM*	-24.9%
O=C(O)CN1C(=O)S/C(=C\c2cccnc2)C1=O	-0.4%	7.6%	0.9%	-1.8%	6.4%	56.2µM*
O=c1oc2ccccc2cc1-c1nc2c(s1)CCc1ccccc1-2	-2.5%	25.7%	0.9%	3.0%	-7.3%	7.94µM*
COc1ccc(C(=O)NC(=S)NCc2cccnc2)cc1Cl	.	11.2µM*	0.0%	.	?	3.5%
O=C(NNC(=S)NC(=O)c1ccco1)c1ccc(F)cc1	-0.7%	-9.4%	2.4%	0.1%	-6.2%	?
C=CCn1c(SCC(=O)Nc2ccc(-c3nc4ccc(C)cc4s3)cc2)nnc1-c1ccncc1	3.55µM*	8.1%	17.5%	1.3%	5.5%	8.7%
COc1ccc(-c2cc(C(F)(F)F)nc(N)n2)cc1	.	-1.8%	-1.3%	7.7%	9.0%	19.5%
c1ccc2c(N3CCCCCC3)nc(-c3ccncc3)nc2c1	-2.5%	-39.1%	-2.6%	1.8%	-6.3%	-14.7%
Cc1ccc(Cl)cc1N1CCN(C(=O)Cn2c(-c3cccs3)cc3cc(F)ccc32)CC1	8.91µM*	.	0.2%	-0.4%	.	.
